From PubChem BioAssay
Rows were chosen to be rich in hits. Some 9.6% of all compounds tested hit in one or more screens of this group.
HCT116 bCat-KO = beta-catenin-lacking colon tumor cell growth suppression; AID 818; HCT116 beta-catenin knockout viability, CellTiter-Glo, 60 h; stronger effect = lower value; viability, % at 10 µM; hit rate 1.5% among 140,000;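 active means viability at or under a set limit, the compound median less 4 SD, cut at about 6% in these data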;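 further: 0% = Hyamine 1622 control at 20 µM and 100% = untreated cell control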
Insulin prom up = MIN6 insulin promoter up-regulation; MIN6 insulin promoter-GFP reporter, high-content imaging; stronger effect = higher value; z-score at 5 µM; hit rate 0.3% among 190,000;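 active means z-score above 3 at 5 µM with at least 500 cells counted in the well; inconclusive means wells under 500 cells, flagged as cytotoxic or low count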
HCT116 PTEN-null = PTEN-deleted cell growth suppression; HCT116 PTEN-null viability, CellTiter-Glo, 60 h; stronger effect = lower value; hit rate 1.2% among 140,000; viability, % at 10 µM;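 active means viability at or below a set limit, 4 SD under the median of all tested compounds, cut at about 3.7% in these data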;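 further: PTEN knockout HCT116 line with beta catenin targeted HCT116 as companion control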
INS promoter inh = TRM-6 insulin promoter activity inhibition; TRM-6 cells (human fetal islet line), insulin promoter-eGFP reporter, imaging; reporter expression induced with tamoxifen; inhibition, % at 2 µM; hit rate 0.9% among 130,000;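 active means inhibition above the mean plus 3 SD, with well images judged a real hit on visual review, cut at about 60% in these data, passing the limit was not always enough; inconclusive means inhibition over the cutoff but images rejected on review; inactive means inhibition not above the cutoff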
L major viab = reduces viability of Leishmania major promastigotes; resazurin fluorescence viability; inhibition, % at 10 µM; hit rate 9% among 200,000; AID 1063; in the data active means inhibition above about 50%;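 further: promastigotes grown with compound for 44 hours at 28 °C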
Autophagy HCS = modulators of autophagy; hit rate 0.98% among 190,000; MEF GFP-LC3 puncta imaging; test concentration mostly 10 µM; calls only at 10 µM (by protocol);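 active means percentage of spot-positive cells more than 3 SD above its plate mean, without a fluorescence outlier flag or 80% toxicity; inconclusive means no clear call, values can overlap the other calls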;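 further: spot-positive cell cutoff set from DMSO-treated cells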
An asterisk follows results filed as active; i = inactive; ? = inconclusive; / = not tested or not shown; + = active, no number.

SMILES	HCT116 bCat-KO	Insulin prom up	HCT116 PTEN-null	INS promoter inh	L major viab	Autophagy HCS
CCCCOC(=O)CCN1C(=O)/C(=C2\SC(=S)N(CCC(=O)OCCCC)C2=O)SC1=S	40.6	-0.15	43.0	/	65.8*	i
Cc1ccc(C(c2nnnn2Cc2cccs2)N2CCN(Cc3ccc4c(c3)OCO4)CC2)cc1 (centres undefined)	69.5	-1.18	65.7	/	78.0*	i
O=C(CNC(=S)N(Cc1ccccc1)Cc1ccccc1F)NCCc1ccc(Cl)cc1	/	-1.58	/	33.3	98.0*	i
CCN1CCN(CCOc2ccc(Br)cc2C)CC1	/	-0.27	/	/	93.4*	i
O=C(CCSc1ccccc1)NCc1cccnc1	91.8	0.34	105.6	10.0	-6.8	i
O=c1c2cccnc2[nH]c(=S)n1CCCN1CCN(c2ccccc2F)CC1	83.7	-0.75	72.1	/	7.8	+
CCCc1ccc(Oc2cn[nH]c2-c2ccc(O)cc2O)cc1	64.5	-0.35	63.1	-4.2	95.0*	i
O=C(NN1C(=O)c2ccccc2NC1c1ccc([N+](=O)[O-])o1)c1ccc([N+](=O)[O-])cc1 (centres undefined)	/	/	/	-35.7	94.6*	i
CCn1c(NCc2ccccc2Cl)nc2ccccc21	86.6	0.35	80.5	-48.8	51.1*	i
Cc1ccc2cccc(OCC(=O)Nc3ccc4c(c3)OCO4)c2n1	/	0.64	/	28.6	2.8	i
COc1ccc(OC)c(/C=N/NC(=O)CNC(=O)c2ccc(S(=O)(=O)N3CCOCC3)cc2)c1	92.8	0.24	101.6	21.4	64.9*	i
COCCCNC(=O)CCCC(=O)NCCCOC	96.0	1.7	94.2	-195.8	4.7	i
O=C(COC(=O)c1ccc([N+](=O)[O-])s1)NC(c1ccccc1)c1ccccc1	95.0	-0.03	93.7	33.3	67.5*	i
O=C(N/N=C/c1cc2c(cc1Cl)OCO2)c1ccccn1	/	/	/	26.7	0.9	i
COc1ccccc1NC(=O)c1ccc(S(=O)(=O)N2CCCC2)cc1	92.0	0.33	95.5	/	11.5	i
COc1ccc(S(=O)(=O)Nc2ccc3c(c2)OCO3)cc1C	80.0	/	85.7	85.7*	-0.8	i
Cc1cccc(C)c1NC(=O)CS(=O)CC(=O)NC1CCN(Cc2ccccc2)CC1 (centres undefined)	84.8	-0.5	103.2	-45.5	-4.3	i
Cc1ccccc1CN(c1ccc(C(=O)Nc2ccccc2C(=O)N2CCCC2)cc1)S(C)(=O)=O	84.2	0.38	85.6	17.2	16.8	i
Cc1ccc(-n2c(SCC(N)=O)nnc2-c2cccnc2)c(C)c1	100.2	0.91	89.2	/	-3.4	i
CN1CCc2c(sc3ncn4nc(-c5ccccc5O)nc4c23)C1	0.8*	1.12	0.7*	10.3	29.1	i
O=C(N/N=C/c1ccc2c(c1)OCO2)C(=O)Nc1ccc2ccccc2c1	/	-0.18	/	/	-0.1	i
O=C(NCc1ccccc1)C1=C[C@@H](c2ccc(Br)cc2)C[C@@H](OCCCCO)O1	/	-1.09	/	/	10.7	i
Cc1ccc2c(CC(=O)O)coc2c1	91.4	-1.08	102.9	3.1	-7.1	i
COc1ccccc1C(=O)N1CCC(N2CCN(c3ccccc3)CC2)CC1	/	-0.27	/	/	/	/
C=CCc1ccc(OCC(O)CN2CCCCC2C)c(OC)c1 (centres undefined)	87.5	0.02	87.0	-6.5	92.8*	i
SMILES	HCT116 bCat-KO	Insulin prom up	HCT116 PTEN-null	INS promoter inh	L major viab	Autophagy HCS
CC(C)c1ccc(C(O)c2cnc(C(C)C)n2C)cc1 (centres undefined)	84.4	/	87.5	/	15.2	/
NC(=O)c1sc2cc(C(F)(F)F)cnc2c1-c1ccccc1	/	-0.72	/	/	6.0	i
O=C(NCc1nc2ccccc2[nH]1)C1=C[C@@H](c2ccccc2)C[C@@H](OCc2ccc(CO)cc2)O1	/	0.43	/	/	85.2*	i
Cc1c(O)ccc(NS(=O)(=O)c2ccccc2)c1C	/	1.28	/	/	5.1	i
C(=N\Nc1nc(-c2ccccc2)cs1)/c1ccncc1	/	0.02	/	/	4.1	i
Cc1ccccc1NC(=S)NC(C)C(c1ccccc1)N1CCN(C)CC1 (centres undefined)	/	0.19	/	60.0	-0.7	i
Cc1cc(N/N=C2\CC(C)CC(C)(C)C2)nc2ccccc12 (centres undefined)	/	0.7	/	-27.3	98.8*	i
O=C(CSc1ncc(-c2ccccc2)n1C1CCCC1)N1CCc2ccccc21	47.2	-0.01	38.2	-10.0	50.5*	i
Cc1ccc(Nc2nc(N)nc(CSC(=S)N3CCN(c4ccccc4)CC3)n2)cc1	52.3	-1.13	44.3	/	25.5	i
COc1ccc(CNS(=O)(=O)c2ccc3c(c2)CCN3C(=O)C2CC2)cc1	90.7	0.42	82.5	17.8	-2.3	i
O=C(Nc1ccc(N2CCOCC2)c(Cl)c1)c1ccccc1Cl	/	-0.57	/	/	-1.2	i
